Data: PubChem BioAssay (NCI)
The panel holds about 79,000 compounds, 15% with a hit somewhere; the sample as a whole holds those more often. Cut-off read from the data, not from the text of the source: active = growth inhibition above about 70%; inactive = the rest.

Tests used:
[1] = NCI Yeast Anticancer Drug Screen. Data for the rad50 strain (AID 155);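 note: 0% = growth of vehicle-only cultures of the same strain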; conditions: S. cerevisiae rad50 strain growth inhibition; at 50.0 µM; active compounds read high
How it was run: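 Yeast carrying a defined DNA repair defect were exposed to test compounds, and growth was compared with vehicle-treated controls to give percent inhibition.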

[2] = NCI Yeast Anticancer Drug Screen. Data for the mec2-1 strain (AID 157); conditions: S. cerevisiae mec2-1 strain, at 50.0 µM, active compounds read high
How it was run: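 Vehicle-treated cultures served as reference for growth inhibition of compound-exposed mec2-1 yeast.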

[3] = NCI Yeast Anticancer Drug Screen. Data for the sgs1 mgt1 strain (AID 161);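 note: 0% = growth of cultures given vehicle only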; conditions: S. cerevisiae sgs1 mgt1 strain, at 50.0 µM, active compounds read high
How it was run: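 Read-out: growth inhibition vs vehicle controls. Cells: mutant yeast strain deficient in DNA damage repair.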

[4] = NCI Yeast Anticancer Drug Screen. Data for the cln2 rad14 strain (AID 165);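 note: 0% = growth equal to vehicle treated cultures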; conditions: S. cerevisiae cln2 rad14 strain, at 50.0 µM, active compounds read high
How it was run: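 Each compound was tested on cln2 rad14 yeast. Inhibition of growth was calculated against vehicle-exposed controls.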

[5] = NCI Yeast Anticancer Drug Screen. Data for the bub3 strain (AID 167); conditions: S. cerevisiae bub3 mutant strain, at 50.0 µM, active compounds read high
How it was run: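 Compounds were applied to a genetically altered yeast strain carrying a cell-cycle control defect. Growth inhibition was scored against vehicle-treated controls.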

[6] = NCI Yeast Anticancer Drug Screen. Data for the mlh1 rad18 strain (AID 175); conditions: S. cerevisiae mlh1 rad18 strain growth inhibition; at 50.0 µM; active compounds read high
How it was run: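 Vehicle-treated cultures served as the reference for growth inhibition in a yeast strain carrying DNA damage repair alterations exposed to each compound.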

Measured: growth inhibition

CC(=O)OCC1OC(n2c(N)c(C#N)c(-c3ccccc3)c(C#N)c2=S)C(OC(C)=O)C(OC(C)=O)C1OC(C)=O (stereo not given)
inactive: [1] 13.4% | [2] 11.2% | [3] -21.9% | [4] -8.8% | [5] -14.7% | [6] -60.2%

O=C(O)c1cccc2c1C1CCC2c2cccc(C(=O)O)c21
inactive: [1] -29.2% | [2] 0.95% | [3] 15.6% | [4] 3.05% | [5] -2.6% | [6] 9.7%

O=C(/C=C\c1ccccc1)c1ccc(-c2cccc(-c3ccccc3)c2)cc1
inactive: [1] -8.55% | [2] 7.95% | [3] 7.5% | [4] -17.4% | [5] -3.15% | [6] -11.1%

CC1(n2[nH]c(=O)n(-c3ccccc3)c2=O)Cn2c(=O)n(-c3ccccc3)c(=O)n2-c2ccccc21 (stereo not given)
inactive: [1] -49.2% | [2] -0.3% | [3] -1% | [4] 18.7% | [5] -5.2% | [6] 9.1%

CC(/C=N\Nc1ccc([N+](=O)[O-])cc1)=N/N=C(N)N
inactive: [1] 8.35% | [2] -2.9% | [3] 9.55% | [4] -10.9% | [5] 3.1% | [6] 18.7%

CC(c1ccccc1)C1OCCO1 (stereo not given)
inactive: [1] -7.45% | [2] -27.4% | [3] -15.8% | [4] -30.8% | [5] -28.2% | [6] 28.7%

COC(=O)c1ccc(O)c(CN(C)C)c1
inactive: [1] 26.6% | [2] -10.6% | [3] 6.6% | [4] 3.4% | [5] -15.1% | [6] 18.8%

CCc1ccccc1NOC
inactive: [1] 7.65% | [2] -1.9% | [3] -1.05% | [4] -7.15% | [5] 8.45% | [6] 9.65%

O=[N+]([O-])CC1(O)CCCCC1
inactive: [1] 25.6% | [2] 9.05% | [3] 11.2% | [4] 7.95% | [5] -0.65% | [6] 0.9%

COc1ccc(Cl)cc1NC(=O)c1cccc([N+](=O)[O-])c1
inactive: [1] -2.45% | [2] 0.7% | [3] 12.9% | [4] -13.9% | [5] 16.9% | [6] -1.25%

CNc1ccc(C(=O)O)cc1
inactive: [1] -7.8% | [2] -14% | [3] -2.25% | [4] 5.1% | [5] -0.5% | [6] -9.9%

O=S1Cc2nc3ccccc3n2C1c1c(F)cccc1F (stereo not given)
inactive: [1] 1.25% | [2] -6.1% | [3] -4% | [4] 21.6% | [5] 3.6% | [6] -18.8%

CN(C)Cc1ccc(-c2cc3onc(-c4ccccc4)c3c(=O)n2C)cc1
inactive: [1] -22.9% | [2] -13.1% | [3] -29.5% | [4] -8.4% | [5] -28% | [6] 2.5%

NCCNCCCNC(=O)c1cc(-c2ccccc2)nc2ccccc12
inactive: [1] -18.8% | [2] -6.35% | [3] -1.7% | [4] -11.9% | [5] 14.9% | [6] -3.95%

CC(C)CSC(SCC(C)C)C(O)C(O)C(O)CO (stereo not given)
inactive: [1] -6.85% | [2] 3% | [3] 5.4% | [4] -35.2% | [5] 10.2% | [6] 6%

O=CC(=O)c1ccc(Br)cc1
inactive: [1] 13.7% | [2] 19.2% | [3] 13.2% | [4] -1.05% | [5] -7.15% | [6] 19.4%

COc1cc2c(cc1OC)C1c3ccccc3CCCN1CC2 (stereo not given)
inactive: [1] -40.4% | [2] -4.5% | [3] -57.5% | [4] 0.55% | [5] -23.6% | [6] -27%

CSc1cc(/C=C/c2ccccc2)ccc1N
inactive: [1] 1% | [2] 1.5% | [3] -9.45% | [4] -33.5% | [5] 5.25% | [6] 2%

COc1ccc(C(=O)c2ccc(Cl)s2)cc1
inactive: [1] 8.4% | [2] -4.85% | [3] 22.4% | [4] -13.2% | [5] 21% | [6] 5.1%

CC(=O)NC(CCCN(Cc1ccccc1)C(=O)NCCCl)C(=O)NCc1ccccc1 (stereo not given)
inactive: [1] 13.7% | [2] -25.5% | [3] 4.5% | [4] 5.7% | [5] -33.7% | [6] -18.6%
